From PubChem BioAssay AID1159580 (chemical genetic matrix, 2015)
The whole screen tested about 5,500 compounds, of which about 2,000 (36%) were called active. Roughly 18% stayed inconclusive and do not appear here. No stated cut-off is given here; in the data, active means normalized growth mostly below about 0.91 (no sharp cut-off); inconclusive means no clear call, values can overlap the other calls; inactive means mostly above about 0.92. The list shows a part of the results.

Test: chemical genetic growth profiling, strain panel (AID 1159580);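 further: tested at 20 µM; growth read once vehicle control cultures reached saturation at 30 °C; 1 = growth at the plate median or of vehicle wells; lower values mean less growth of the strain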
Conditions: S. cerevisiae deletion strains, growth OD

Measured: normalized growth

Nc1ncnc2c1nc(Sc1ccc(Cl)cc1)n2C1OC2COP(=O)(O)O[C@@H]2[C@@H]1O (stereo not given in full)
inactive: locus YAL040C, strain CLN3, active compounds read low 0.98 | locus YDR150W, strain NUM1, active compounds read low 0.999 | locus YDR363W, strain ESC2, active compounds read low 1.01 | locus YER002W, strain NOP16, active compounds read low 0.984 | locus YNL175C, strain NOP13, active compounds read low 1.01 | locus YNL197C, strain WHI3, active compounds read low 1.02 | locus YNL224C, strain SQS1, active compounds read low 0.995 | locus YNL322C, strain KRE1, active compounds read low 0.996 | locus YOR083W, strain WHI5 (second series), active compounds read low 1.02 | locus YPL241C, strain CIN2, active compounds read low 1
